According to PubChem BioAssay (NCATS):
Results filed as inconclusive are left out. A call without a number means that no potency is given here. Unmarked numbers belong to inactive results. Activity calls are given as the source filed them. Calls come from the whole dose curve; as a rule, active = well fitted curve in the direction sought with a large enough effect; inconclusive = small, poorly fitted or top-dose-only effect, or another doubt; inactive = no such curve, though single readings can be large; an effect the other way counts as inactive or inconclusive.

How the values were obtained:
[1] = target: Rap guanine nucleotide exchange factor 3 (Homo sapiens) (UniProt O95398); assay: Confirmatory qHTS for antagonist of cAMP-regulated guanine nucleotide exchange factor 3 (EPAC1) (AID 1645880); settings: EPAC1 Rap1B-BODIPY-GDP exchange, fluorescence; activity, negative = inhibition: at 115 µM (top of the series); note: nearly all actives have a fitted effect of over 55% in size; note: potency is the fitted concentration of half-maximal effect
In short: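 Released BODIPY-GDP fluoresces less than Rap1-bound BODIPY-GDP; the signal is followed at 480/540 nm at 5-min intervals over 30 min, after 5 min at room temperature. Reactions contain 100 nM EPAC1, 250 nM RAP1B-BODIPY-GDP and 50 uM GDP; results are normalized to ATA and DMSO.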

[2] = target: Rap guanine nucleotide exchange factor 3 (Homo sapiens) (UniProt O95398); assay: Confirmatory qHTS for agonist of cAMP-regulated guanine nucleotide exchange factor 3 (EPAC1) (AID 1645881); settings: EPAC1 Rap1B BODIPY-GDP exchange fluorescence; series mostly up to 154 µM; note: nearly all actives have a fitted effect of over 75% in size; note: potency is the fitted concentration of half-maximal effect;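 for activation: EPAC1 catalysed release of BODIPY-GDP from Rap1B seen as fluorescence loss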
[3] = target: Rap guanine nucleotide exchange factor 4 (Homo sapiens) (UniProt Q8WZA2); assay: Confirmatory qHTS for agonist of cAMP-regulated guanine nucleotide exchange factor 4 (EPAC2) (AID 1645884); settings: EPAC2 GEF activity, Rap1B-BODIPY-GDP fluorescence; series mostly up to 154 µM;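 note: nucleotide exchange releases bodipy-GDP from Rap1 and this lowers its fluorescence; nearly all actives have a fitted effect of over 65% in size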; note: potency is the fitted concentration of half-maximal effect
[4] = target: Rap guanine nucleotide exchange factor 4 (Homo sapiens) (UniProt Q8WZA2); assay: Confirmatory qHTS for antagonist of cAMP-regulated guanine nucleotide exchange factor 4 (EPAC2) (AID 1645885); settings: EPAC2 Rap1B-BODIPY-GDP exchange fluorescence, biochemical; series mostly up to 12.7 µM; note: nearly all actives have a fitted effect of over 25% in size; note: potency is the fitted concentration of half-maximal effect
[5] = target: Rap guanine nucleotide exchange factor 3 (Homo sapiens) (UniProt O95398); assay: Counterscreen qHTS for antagonist of cAMP-regulated guanine nucleotide exchange factor 3 (EPAC1) (AID 1645888); settings: Rap1B-BODIPY-GDP nucleotide exchange, fluorescence; series mostly up to 154 µM
In short: (§1)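 Rap1B-BODIPY-GDP 250 nM + GDP 50 uM; cpds 7-pt, final 9.74 nM–152 uM (activator mode) or from 7.32 nM upwards (inhibitor mode); RT; FI 480/540 nm at 5 and 30 min, then ± cAMP, reread.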

[6] = target: Rap guanine nucleotide exchange factor 3 (Homo sapiens) (UniProt O95398); assay: Counterscreen qHTS for agonist of cAMP-regulated guanine nucleotide exchange factor 3 (EPAC1) (AID 1645889); settings: EPAC1 Rap1B-BODIPY-GDP exchange, fluorescence; series mostly up to 154 µM; note: nearly all actives have a fitted effect of over 40% in size; note: potency is the fitted concentration of half-maximal effect
In short: as §1

Chain of Rap guanine nucleotide exchange factor 3 (Homo sapiens) (O95398 whole entry, looked up): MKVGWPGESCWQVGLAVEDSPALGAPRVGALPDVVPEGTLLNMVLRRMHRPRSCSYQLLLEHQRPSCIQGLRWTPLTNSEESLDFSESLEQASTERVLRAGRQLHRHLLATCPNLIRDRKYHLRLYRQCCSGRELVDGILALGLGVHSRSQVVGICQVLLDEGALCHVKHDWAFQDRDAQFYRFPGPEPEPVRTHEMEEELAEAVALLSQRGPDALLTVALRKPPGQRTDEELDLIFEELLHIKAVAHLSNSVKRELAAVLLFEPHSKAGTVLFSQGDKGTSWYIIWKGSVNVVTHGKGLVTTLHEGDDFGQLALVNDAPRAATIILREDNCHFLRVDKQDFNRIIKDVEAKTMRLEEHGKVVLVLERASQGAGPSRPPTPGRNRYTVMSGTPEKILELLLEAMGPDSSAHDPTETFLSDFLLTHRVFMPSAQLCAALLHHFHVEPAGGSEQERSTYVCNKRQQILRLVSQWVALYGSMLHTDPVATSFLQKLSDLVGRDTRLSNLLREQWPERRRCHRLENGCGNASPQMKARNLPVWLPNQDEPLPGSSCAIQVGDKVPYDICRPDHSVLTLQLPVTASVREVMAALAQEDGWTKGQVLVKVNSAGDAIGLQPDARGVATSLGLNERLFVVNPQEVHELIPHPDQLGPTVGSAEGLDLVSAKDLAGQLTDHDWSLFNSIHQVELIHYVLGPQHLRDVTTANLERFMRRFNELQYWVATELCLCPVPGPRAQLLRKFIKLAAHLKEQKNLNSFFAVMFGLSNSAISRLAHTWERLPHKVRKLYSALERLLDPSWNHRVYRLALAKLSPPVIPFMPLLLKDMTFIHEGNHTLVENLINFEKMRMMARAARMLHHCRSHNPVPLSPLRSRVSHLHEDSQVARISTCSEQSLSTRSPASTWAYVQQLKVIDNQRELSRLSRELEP
Chain of Rap guanine nucleotide exchange factor 4 (Homo sapiens) (Q8WZA2 whole entry, looked up): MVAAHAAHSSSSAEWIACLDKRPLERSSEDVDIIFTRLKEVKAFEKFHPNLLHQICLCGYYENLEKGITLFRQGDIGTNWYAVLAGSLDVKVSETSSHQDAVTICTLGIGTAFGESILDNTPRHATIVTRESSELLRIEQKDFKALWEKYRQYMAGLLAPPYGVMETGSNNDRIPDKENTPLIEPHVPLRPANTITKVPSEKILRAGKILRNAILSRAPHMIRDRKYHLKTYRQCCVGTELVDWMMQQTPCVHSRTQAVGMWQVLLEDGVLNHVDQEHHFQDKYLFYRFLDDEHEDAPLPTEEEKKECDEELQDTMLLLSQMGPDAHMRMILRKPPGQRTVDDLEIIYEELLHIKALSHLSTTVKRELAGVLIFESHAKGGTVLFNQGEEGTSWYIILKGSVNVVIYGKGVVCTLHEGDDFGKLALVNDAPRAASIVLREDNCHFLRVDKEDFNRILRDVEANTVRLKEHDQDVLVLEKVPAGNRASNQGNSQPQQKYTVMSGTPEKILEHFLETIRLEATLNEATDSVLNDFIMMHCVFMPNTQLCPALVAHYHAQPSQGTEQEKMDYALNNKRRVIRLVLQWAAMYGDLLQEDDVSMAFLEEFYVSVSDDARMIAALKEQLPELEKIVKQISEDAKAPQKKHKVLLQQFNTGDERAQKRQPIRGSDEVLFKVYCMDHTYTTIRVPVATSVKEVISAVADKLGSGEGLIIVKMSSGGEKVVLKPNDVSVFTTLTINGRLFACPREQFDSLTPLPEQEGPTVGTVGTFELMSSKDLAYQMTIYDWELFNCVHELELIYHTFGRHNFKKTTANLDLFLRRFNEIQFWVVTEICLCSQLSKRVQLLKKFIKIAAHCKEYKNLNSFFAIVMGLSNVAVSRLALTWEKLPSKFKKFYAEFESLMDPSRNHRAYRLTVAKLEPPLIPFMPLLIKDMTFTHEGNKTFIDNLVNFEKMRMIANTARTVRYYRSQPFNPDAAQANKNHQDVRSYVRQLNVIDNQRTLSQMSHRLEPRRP

| SMILES | Potency [1] | Potency [2] | activation [3] | Potency [4] | activity change, negative = inhibition [5] | activation [6] | Potency [3] | Potency [5] | Potency [6] |
| --- | --- | --- | --- | --- | --- | --- | --- | --- | --- |
| Cc1cccc(C)c1OC(=O)c1ccccc1 | inactive | inactive | 9.32% [at 17.1 µM, percent relative to cAMP agonist control] | inactive | 6.4% [at 30.8 µM] | 6.89% [at 30.8 µM] | – | – | – |
| Cc1ccc(C(=O)Nc2ccccc2[N+](=O)[O-])cc1S(=O)(=O)N1CCOCC1 | inactive | inactive | – | inactive | – | – | inactive | inactive | inactive |
| COC(=O)[C@H](CC(C)C)NC(=O)CC[C@H]1O[C@@H](n2ccc(=O)[nH]c2=O)[C@H](O)[C@@H]1O | inactive | inactive | – | inactive | – | – | inactive | inactive | inactive |
| Cc1csc2nc(CNS(=O)(=O)c3ccc4c(c3)CCCC4)cn12 | inactive | inactive | -3.4% [at 17.1 µM, percent relative to cAMP agonist control] | inactive | -30.8% [at 30.8 µM] | -8.72% [at 30.8 µM] | – | – | – |
| CN1/C(=C\C=C2/SC(=S)N(CC(=O)O)C2=O)C(C)(C)c2ccccc21 | inactive | 44.7 µM (active) | – | inactive | 286% [at 30.8 µM] | – | 7.94 µM (active) | – | 10 µM (active) |
| COC(=O)c1ccccc1NC(=O)c1nn(-c2ccc(OC)cc2)c(=O)c2c1c1ccccc1n2C | inactive | inactive | – | inactive | – | – | inactive | inactive | inactive |
| COc1nc(C)cc(C)c1S(=O)(=O)c1ccc(Cl)cc1 | inactive | inactive | 6.22% [at 17.1 µM, percent relative to cAMP agonist control] | inactive | -12.6% [at 30.8 µM] | 27.8% [at 30.8 µM] | – | – | – |
| CC(OC(=O)CC1CCCCC1)C(=O)Nc1ccc(S(N)(=O)=O)cc1 (stereo not drawn) | inactive | inactive | 2.89% [at 17.1 µM, percent relative to cAMP agonist control] | inactive | -10.1% [at 30.8 µM] | 15.8% [at 30.8 µM] | – | – | – |
| COC(=O)c1cc2ccsc2n1Cc1cccc(F)c1 | inactive | inactive | – | inactive | – | – | inactive | inactive | inactive |
| O=C(Nc1ccc(-c2nnc(-c3ccco3)o2)cc1)C(c1ccccc1)c1ccccc1 | inactive | inactive | – | inactive | – | – | inactive | inactive | inactive |
| O=C(COc1ccccc1/C=C\c1[nH]c(=O)[nH]c(=O)c1[N+](=O)[O-])Nc1ccccc1 | 10 µM (active) | inactive | 2.16% [at 17.1 µM, percent relative to cAMP agonist control] | inactive | 2.03% [at 30.8 µM] | 7.06% [at 30.8 µM] | – | – | – |
| COc1ccc(N(C(=O)c2ccco2)S(=O)(=O)c2cc(OC)ccc2OC)cc1 | inactive | inactive | – | inactive | – | – | inactive | inactive | inactive |
| CN(Cc1ccc(Cl)cc1Cl)C(=O)CN1C(=O)NC2(CCCC2)C1=O | inactive | inactive | – | inactive | – | – | inactive | inactive | inactive |
| CCCn1c(=O)n(C)c(=O)c2c(SCC(=O)NCc3ccco3)nc(C3CC3)nc21 | inactive | inactive | – | inactive | – | – | inactive | inactive | inactive |
| CCN(CC)c1ccc2c(c1)OC(N)=C(C#N)C2c1cccnc1 (stereo not drawn) | inactive | 89.1 µM (active) | – | 75.7 µM (active) | – | – | 100 µM (active) | inactive | 35.5 µM (active) |
| Cc1ccc(/C(O)=C2/C(=O)C(=O)OC2c2ccc(Cl)cc2)cc1 (stereo not drawn) | 39.8 µM (active) | inactive | 1.22% [at 17.1 µM, percent relative to cAMP agonist control] | inactive | -12.7% [at 30.8 µM] | 5.06% [at 30.8 µM] | – | – | – |
| c1cncc(-c2nc(NCCCN3CCOCC3)c3c4c(sc3n2)CCC4)c1 | inactive | inactive | – | inactive | – | – | inactive | inactive | inactive |
| Cc1ccc(S(=O)(=O)NCCC(=O)N2CCC(Cc3ccccc3)CC2)cc1 | inactive | inactive | 3.1% [at 17.1 µM, percent relative to cAMP agonist control] | inactive | -15.5% [at 30.8 µM] | 8.49% [at 30.8 µM] | – | – | – |
| COc1ccc(CNC(=S)N/N=C/c2ccc(OC)c(OC)c2)cc1 | inactive | inactive | – | 67.5 µM (active) | – | – | inactive | inactive | inactive |

| SMILES | Potency [1] | Potency [2] | activation [3] | Potency [4] | activity change, negative = inhibition [5] | activation [6] | Potency [3] | Potency [5] | Potency [6] |
| --- | --- | --- | --- | --- | --- | --- | --- | --- | --- |
| CSc1ccccc1NC(=O)CN(c1ccccc1)S(=O)(=O)N(C)C | inactive | inactive | – | inactive | – | – | inactive | inactive | inactive |
| COc1cc2c(cc1OC)CN(C(C)C(=O)N1CCc3ccccc31)CC2 (stereo not drawn) | inactive | inactive | – | inactive | – | – | inactive | inactive | inactive |
| Fc1ccc(-c2ccc3nccn3c2)cc1Cl | inactive | inactive | 2.32% [at 17.1 µM, percent relative to cAMP agonist control] | inactive | -1.11% [at 30.8 µM] | 10.1% [at 30.8 µM] | – | – | – |
| CC(C)c1nn2c(=O)cc(COC(=O)c3cccc(NC(=O)c4cccs4)c3)nc2s1 | inactive | inactive | – | inactive | – | – | inactive | inactive | inactive |
| N#C/C(=C(/O)C(Cl)(Cl)Cl)c1nc2ccccc2[nH]1 | inactive | inactive | – | inactive | – | – | inactive | inactive | inactive |
| CCOC(=O)N1CCN(C(=O)C(C)(C)Oc2ccc(Cl)cc2)CC1 | inactive | inactive | 3.62% [at 17.1 µM, percent relative to cAMP agonist control] | 0.239 µM (active) | 6.37% [at 30.8 µM] | 21.9% [at 30.8 µM] | – | – | – |
| CC(Oc1ccc(Br)cc1)C(=O)NCC(c1cccs1)N1CCOCC1 (stereo not drawn) | inactive | inactive | – | inactive | – | – | inactive | inactive | inactive |
| Cc1cccc(NC(=O)c2cc(S(=O)(=O)N(C)c3ccc(F)cc3)ccc2Cl)n1 | inactive | inactive | – | inactive | – | – | inactive | inactive | inactive |
| CCN(CC(=O)Nc1ccccc1OC)C(=O)c1ccc(N(C)S(=O)(=O)c2ccc(C)cc2)cc1 | inactive | inactive | – | inactive | – | – | inactive | inactive | inactive |
| Cc1ccc(S(=O)(=O)Nc2ccc3cc([N+](=O)[O-])ccc3c2[N+](=O)[O-])cc1 | 21.3 µM (active) | inactive | – | inactive | – | – | inactive | inactive | inactive |
| Cc1[nH]n(-c2ncc(-c3ccccc3)s2)c(=O)c1C(c1ccc(Br)cc1)C(C#N)C#N (stereo not drawn) | 12.6 µM (active) | inactive | 4.64% [at 17.1 µM, percent relative to cAMP agonist control] | inactive | -9.33% [at 30.8 µM] | 8.62% [at 30.8 µM] | – | – | – |
| Cc1cc(Br)ccc1-n1[nH]c(C)c(C=Nc2cccc3nsnc23)c1=O | inactive | inactive | – | inactive | – | – | inactive | inactive | inactive |
| CCN(CC)c1ccc2cc(C(C)=O)c(=O)oc2c1 | inactive | 89.1 µM (active) | – | inactive | – | – | 100 µM (active) | inactive | 50.1 µM (active) |
| Cc1ccc(C)c(CSc2nnc(C)n3c2cc2sccc23)c1 | inactive | inactive | – | inactive | – | – | inactive | inactive | inactive |
| O=C(O)CCn1cc(C2CC(c3ccccc3)=NN2c2ccccc2)c(-c2ccccc2)n1 (stereo not drawn) | inactive | inactive | – | inactive | – | – | inactive | inactive | inactive |
| COC(=O)c1ccc(CSc2ccc3nnc(-c4cccc(F)c4)n3n2)o1 | inactive | inactive | -3.47% [at 17.1 µM, percent relative to cAMP agonist control] | inactive | -19.6% [at 30.8 µM] | 0.6% [at 30.8 µM] | – | – | – |
| CC(OC(=O)/C(C#N)=C/c1ccc(N(C)C)cc1)C(=O)N(C)c1ccccc1 (stereo not drawn) | inactive | 50.1 µM (active) | 3.03% [at 17.1 µM, percent relative to cAMP agonist control] | inactive | -2.82% [at 30.8 µM] | 20.3% [at 30.8 µM] | – | – | – |
| CC(=O)Nc1ccc(S(=O)(=O)Nc2nc(-c3ccc(C(C)(C)C)cc3)cs2)cc1 | 44.7 µM (active) | inactive | 0% [at 17.1 µM, percent relative to cAMP agonist control] | inactive | -15.7% [at 30.8 µM] | 8.98% [at 30.8 µM] | – | – | – |
| COc1ccc(-n2ccn(Cc3ccc(C)cc3)c(=O)c2=O)cc1OC | inactive | inactive | – | inactive | – | – | inactive | inactive | inactive |
